Laboratory results taken from PubChem BioAssay (NCATS).
Several values for one entry are separate records, joined by “and”; a condition that tells them apart may be missing. Equal entries are not always repeated. Records with an inconclusive call do not appear. Entries that show only a call come without a potency. Activity calls are given as the source filed them. Unless noted, the call rests on the fitted dose curve; in most records, active means well fitted curve in the direction sought with a large enough effect; inconclusive means small, poorly fitted or top-dose-only effect, or another doubt; inactive means no such curve, though single readings can be large; an effect the other way counts as inactive or inconclusive.

Key:
[1] = Cell Viability - N2a (AID 540); details: N2a mouse neuroblastoma cell viability; activity change, negative = cytotoxicity: at 92.2 µM (top of the series); further: nearly all actives have a fitted effect of over 45% in size
In short: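 Mouse neuroblastoma N2a cells (1500/well) were preincubated 5 hr at 37 °C, then exposed to compounds for 40 hr at 37 °C in complete medium. Viability was read as intracellular ATP by CellTiter-Glo luminescence; AC50 from Hill fits.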

[2] = Cellular Toxicity (caspase-3) BJ (AID 658)
In short: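 Luminescent aminoluciferin-substrate cleavage reports caspase 3/7 activity in normal human BJ fibroblasts after 16 hr compound exposure at 37 °C. Normalized to DMSO (basal) and 10 uM staurosporine (100%); AC50 from Hill fit of concentration-response.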

[3] = target: Cytochrome P450 3A4 (Homo sapiens) (UniProt P08684); experiment: qHTS Assay for Inhibitors and Substrates of Cytochrome P450 3A4 (AID 884); further: nearly all actives have a fitted effect of over 50% in size; further: potency means the concentration at half of the fitted maximal effect
In short: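 20 nM human CYP3A4 with 25 uM Luciferin-PPXE (at KM) in 200 mM KPO4, preincubated 10 min with compound; NADPH regeneration started a 60 min RT reaction. Luciferin detected by luminescence, normalized to 57 uM ketoconazole as full inhibition.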

[4] = target: Estrogen receptor (Homo sapiens) (UniProt P03372); experiment: qHTS assay for small molecule antagonists of estrogen receptor alpha signaling (AID 588513; active means well fitted curve in the direction sought with a large enough effect in the signal ratio, with a control signal flat, not every such curve was filed as active; the % refers to the signal ratio)
In short: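 Fluorescence from CCF4 substrate after 2 h at room temperature gave reporter activity; cells had been exposed to compound and 0.5nM 17-beta-estradiol for 18 h at 37 C. Hill-equation fitting yielded IC50 and maximal response.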

[5] = target: Estrogen receptor (Homo sapiens) (UniProt P03372); experiment: qHTS assay for small molecule agonists of estrogen receptor alpha signaling (AID 588514; calls by dose curve; further: nearly all actives have a fitted effect of over 70% in size)
In short: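 ER-alpha-UAS-bla GripTite HEK 293 cells in medium with 2% charcoal/dextran-treated FBS were treated with compound titrations at 37 C for 18 hrs; beta-lactamase reporter read by CCF4 fluorescence after 2 hrs at RT.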

[6] = target: Glucocorticoid receptor (Homo sapiens) (UniProt P04150); experiment: qHTS assay for small molecule agonists of glucocorticoid receptor signaling (AID 588532; active means well fitted curve in the direction sought with a large enough effect in the signal ratio, with a control signal flat; the % refers to the signal ratio); details: HeLa MMTV-bla, beta-lactamase ratio, agonist, 18 h; stronger effect = higher value; percent of dexamethasone control, DMSO zero
In short: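 Titration series, up to 92 uM, applied to GRE-bla HeLa cells for 18 h at 37 C. Detection by CCF4 FRET substrate after 2 h at RT.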

[7] = target: Glucocorticoid receptor (Homo sapiens) (UniProt P04150); experiment: qHTS assay for small molecule antagonists of glucocorticoid receptor signaling (AID 588533; active means well fitted inhibition curve with a large enough effect in the signal ratio, with a control signal flat, not every such curve was filed as active; the % refers to the signal ratio;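 further: cells stimulated with 2 nM dexamethasone as agonist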)
In short: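 Antagonist-mode qHTS: compound titrations added to GRE-bla HeLa cells, then dexamethasone 2 nM final; 18 h, 37 C. CCF4 FRET fluorescence normalized to dexamethasone and DMSO; IC50 from Hill fit.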

[8] = target: Peroxisome proliferator-activated receptor gamma (Homo sapiens) (UniProt P37231); experiment: qHTS assay for small molecule antagonists of peroxisome proliferator-activated receptor gamma signaling (AID 588537; active means well fitted inhibition curve with a large enough effect in the signal ratio, with a control signal flat, not every such curve was filed as active; the % refers to the signal ratio;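 further: reporter cells co-stimulated with 50 nM rosiglitazone agonist during compound treatment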)
In short: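 PPAR-gamma-UAS-bla HEK293 cells (3000/well, 1% charcoal/dextran-stripped FBS) were preincubated 6-6.5 h at 37 C, given titrated compounds, then stimulated with 50 nM rosiglitazone for 16 h. Beta-lactamase activity was read with CCF4 dye; IC50 came from Hill fits.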

[9] = target: Vitamin D3 receptor (Homo sapiens) (UniProt P11473); experiment: qHTS assay for small molecule antagonists of vitamin D receptor signaling (AID 588541; calls by dose curve;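 further: receptor activated by calcitriol during compound treatment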)
In short: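 VDR-UAS-bla HEK293T cells (2000/well, 2% charcoal-stripped FBS) were treated with titrated compounds plus 1-alpha,25-dihydroxyvitamin D3 (50 nM or 3 nM final) for 16 h at 37 C. CCF4 beta-lactamase fluorescence was read; Hill fits gave IC50.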

[10] = target: Voltage-gated inwardly rectifying potassium channel KCNH2 (Homo sapiens) (UniProt Q12809); experiment: qHTS Assay for Small Molecule Inhibitors of the Human hERG Channel Activity (AID 588834);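 further: top concentration of the series differs between compounds; lower thallium flux fluorescence means stronger hERG block; nearly all actives have a fitted effect of over 50% in size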
In short: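 hERG-BacMam U2OS, 2000 cells/well; 0.7X FluxOR loading 1 hr RT dark; cpd ~10 min 37 °C; stim buffer; FDSS fluorescence 2 min @ 1 s; AC50 Hill fit.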

[11] = qHTS assay for small molecule activators of the nuclear factor-kappa B (NF-kB) signaling pathway (AID 651749; active means well fitted activation curve with a large enough effect in the signal ratio; the % refers to the signal ratio); details: NF-kB-bla ME-180 cells, beta-lactamase FRET ratio, 16 h; stronger effect = higher value
In short: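 ME-180 cells stably carrying a beta-lactamase reporter under an NF-kB response element were exposed to compound or DMSO vehicle for 16 hr at 37C, 5% CO2. Pathway activation was read by FRET, since reporter expression disrupts FRET.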

[12] = qHTS assay for small molecule disruptors of the mitochondrial membrane potential - 1 hr assay (AID 651754; calls by dose curve; further: nearly all actives have a fitted effect of over 35% in size; further: potency means the concentration at half of the fitted maximal effect)
In short: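 HepG2 cells, attached overnight at 37C, were exposed to compound or DMSO vehicle for 1 hr at 37C, 5% CO2, then stained with Mito-MPS dye for 30 min. Red aggregate versus green monomer fluorescence reports membrane potential.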

[13] = target: Nuclear receptor ROR-gamma (Homo sapiens) (UniProt P51449); experiment: qHTS assay for small molecule antagonists of the retinoid-related orphan receptor gamma (ROR-gamma) signaling pathway (AID 651802); further: nearly all actives have a fitted effect of over 60% in size
In short: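 CHO cells carrying TET-inducible ROR-gamma and an ROR response element–luciferase reporter were exposed to compound, then induced with doxycycline. After 16hr at 37C, luminescence was read; lower signal indicates antagonism.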

[14] = qHTS assay for small molecule antagonists of the retinoid-related orphan receptor gamma (ROR-gamma) signaling pathway - cell viability counter screen (AID 720652; active means well fitted curve in the direction sought with a large enough effect in the repeat runs; an effect the other way counts as inactive or inconclusive;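 further: compound exposure lasted 16 hr before ATP read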)
In short: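 Counter screen in CHO cells carrying TET-inducible ROR-gamma and an ROR response element-luciferase reporter; cells plated 5 hr, compound pinned, doxycycline added, then 16 hr at 37 C. Viability read as intracellular ATP by CellTiter-Glo luminescence.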

[15] = qHTS assay for small molecule antagonists of peroxisome proliferator-activated receptor delta signaling (AID 588535; active means well fitted inhibition curve with a large enough effect in the signal ratio, with a control signal flat, not every such curve was filed as active; the % refers to the signal ratio;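 on max response: cells co-treated with a PPAR-delta agonist as stimulator during compound exposure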); details: HEK293T PPARd-UAS-bla, beta-lactamase FRET ratio, 18 h; 460 nm channel
In short: (§1)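 GeneBLAzer PPAR-delta-UAS-bla HEK293T cells in medium with 2% charcoal/dextran FBS were preincubated 5 hrs at 37 C, then given compounds, incubated 18 hrs at 37 C, and read by CCF4 beta-lactamase fluorescence; IC50 from Hill fits.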

[16] = target: Peroxisome proliferator-activated receptor delta (Homo sapiens) (UniProt Q03181); experiment: as above
In short: as §1

[17] = qHTS assay for small molecule agonists of the antioxidant response element (ARE) signaling pathway (AID 651741; active means well fitted activation curve with a large enough effect in the signal ratio; the % refers to the signal ratio; further: potency means the concentration at half of the fitted maximal effect)
In short: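 ARE-bla HepG2 cells (beta-lactamase reporter under ARE control) were plated at 2,000 cells/well, preincubated 5 h at 37 C/5% CO2, then treated with DMSO-dissolved compounds for 16 h at 37 C; LiveBLAzer B/G FRET substrate added, fluorescence read after 2 h at room temperature.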

[18] = qHTS assay for small molecule activators of the p53 signaling pathway (AID 651743; active means well fitted activation curve with a large enough effect in the signal ratio, not every such curve was filed as active; the % refers to the signal ratio); details: HCT-116 p53RE-bla, beta-lactamase FRET ratio, 16 h; activation: stronger effect = higher value
In short: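 p53RE-bla HCT-116 cells with a stably integrated beta-lactamase reporter under p53 response elements were plated, rested 5 hours at 37 C/5% CO2, then exposed to compounds in DMSO for 16 hours at 37 C. LiveBLAzer B/G FRET substrate was read after 2 hours at room temperature.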

[19] = qHTS assay for environmental chemicals that activate the Aryl hydrocarbon Receptor (AhR) signaling pathway (AID 651777); details: 1A2-DRE human hepatoma cells, luciferase, 24 h; activation: stronger effect = higher value; further: nearly all actives have a fitted effect of over 15% in size
In short: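 Reporter gene assay: hepatoma cells with DRE/CYP1A2-luciferase, 24 hr compound incubation at 37 C, 5% CO2, luminescence after One-Glo (30 min, RT).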

[20] = target: Peroxisome proliferator-activated receptor delta (Homo sapiens) (UniProt Q03181); experiment: qHTS assay for small molecule agonists of peroxisome proliferator-activated receptor delta signaling (AID 588534; calls by dose curve)
In short: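 Cell-based beta-lactamase reporter assay run in agonist mode: cells seeded and incubated 5 hrs at 37 C, compounds added and incubated 18 hrs at 37 C. CCF4 dye fluorescence read after 2 hrs at RT; EC50 and efficacy from Hill fits.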

Sequence of Glucocorticoid receptor (Homo sapiens) (P04150 whole entry, looked up): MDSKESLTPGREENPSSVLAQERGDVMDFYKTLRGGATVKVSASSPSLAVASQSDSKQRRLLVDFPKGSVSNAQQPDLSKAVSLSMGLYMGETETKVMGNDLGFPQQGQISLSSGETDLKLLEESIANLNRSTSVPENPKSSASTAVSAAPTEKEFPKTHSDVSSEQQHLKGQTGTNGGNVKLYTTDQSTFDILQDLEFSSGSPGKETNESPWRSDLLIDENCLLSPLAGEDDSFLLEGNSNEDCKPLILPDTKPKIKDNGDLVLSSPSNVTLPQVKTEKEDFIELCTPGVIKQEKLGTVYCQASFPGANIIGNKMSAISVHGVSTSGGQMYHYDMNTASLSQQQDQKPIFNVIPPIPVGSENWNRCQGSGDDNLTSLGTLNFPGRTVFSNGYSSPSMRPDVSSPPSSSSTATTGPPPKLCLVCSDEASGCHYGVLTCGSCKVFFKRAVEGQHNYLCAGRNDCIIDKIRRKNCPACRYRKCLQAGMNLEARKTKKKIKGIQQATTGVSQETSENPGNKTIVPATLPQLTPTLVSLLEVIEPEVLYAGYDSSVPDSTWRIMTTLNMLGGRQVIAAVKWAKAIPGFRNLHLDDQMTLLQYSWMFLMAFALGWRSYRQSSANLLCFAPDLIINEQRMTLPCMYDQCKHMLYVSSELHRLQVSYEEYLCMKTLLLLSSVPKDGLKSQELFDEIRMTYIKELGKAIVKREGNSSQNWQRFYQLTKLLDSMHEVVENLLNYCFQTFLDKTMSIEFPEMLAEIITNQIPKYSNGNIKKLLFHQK
Sequence of Peroxisome proliferator-activated receptor delta (Homo sapiens) (Q03181 whole entry, looked up): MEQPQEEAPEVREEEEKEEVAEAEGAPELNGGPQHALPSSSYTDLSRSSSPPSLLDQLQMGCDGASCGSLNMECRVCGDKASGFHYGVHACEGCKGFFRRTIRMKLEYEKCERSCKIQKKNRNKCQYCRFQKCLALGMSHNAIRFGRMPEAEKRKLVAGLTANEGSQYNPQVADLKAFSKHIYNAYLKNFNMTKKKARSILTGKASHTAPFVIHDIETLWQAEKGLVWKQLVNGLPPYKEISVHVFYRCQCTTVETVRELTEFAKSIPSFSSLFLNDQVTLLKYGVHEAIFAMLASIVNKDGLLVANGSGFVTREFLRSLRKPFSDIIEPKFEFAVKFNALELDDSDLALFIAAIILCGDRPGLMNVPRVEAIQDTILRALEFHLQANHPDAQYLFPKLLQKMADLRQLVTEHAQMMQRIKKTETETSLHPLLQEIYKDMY
Sequence of Cytochrome P450 3A4 (Homo sapiens) (P08684 whole entry, looked up): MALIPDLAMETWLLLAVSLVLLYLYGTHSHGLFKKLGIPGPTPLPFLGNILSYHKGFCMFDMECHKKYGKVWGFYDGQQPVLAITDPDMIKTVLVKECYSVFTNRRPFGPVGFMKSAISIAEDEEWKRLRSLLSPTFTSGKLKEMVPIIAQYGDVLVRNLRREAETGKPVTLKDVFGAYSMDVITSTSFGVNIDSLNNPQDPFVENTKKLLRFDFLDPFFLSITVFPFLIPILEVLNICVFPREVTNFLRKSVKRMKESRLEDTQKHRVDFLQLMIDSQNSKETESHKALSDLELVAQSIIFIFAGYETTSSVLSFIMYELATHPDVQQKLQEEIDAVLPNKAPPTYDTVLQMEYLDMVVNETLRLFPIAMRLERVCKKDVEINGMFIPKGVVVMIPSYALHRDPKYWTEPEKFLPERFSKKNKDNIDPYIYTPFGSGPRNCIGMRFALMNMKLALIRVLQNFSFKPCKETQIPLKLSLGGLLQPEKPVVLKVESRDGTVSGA
Sequence of Nuclear receptor ROR-gamma (Homo sapiens) (P51449 whole entry, looked up): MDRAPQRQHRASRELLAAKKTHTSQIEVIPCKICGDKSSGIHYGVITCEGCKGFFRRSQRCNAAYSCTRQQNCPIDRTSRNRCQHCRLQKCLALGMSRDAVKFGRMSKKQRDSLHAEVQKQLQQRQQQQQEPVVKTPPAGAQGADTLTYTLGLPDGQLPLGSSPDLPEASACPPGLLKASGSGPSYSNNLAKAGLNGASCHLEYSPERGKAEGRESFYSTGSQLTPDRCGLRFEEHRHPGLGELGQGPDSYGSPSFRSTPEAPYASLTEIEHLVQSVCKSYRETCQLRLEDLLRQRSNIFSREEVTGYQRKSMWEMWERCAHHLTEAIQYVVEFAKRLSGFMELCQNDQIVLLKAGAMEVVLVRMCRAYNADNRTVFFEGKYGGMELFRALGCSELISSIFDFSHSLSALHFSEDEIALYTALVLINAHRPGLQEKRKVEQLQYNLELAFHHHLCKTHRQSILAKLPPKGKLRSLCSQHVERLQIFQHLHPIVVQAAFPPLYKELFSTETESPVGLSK
Sequence of Voltage-gated inwardly rectifying potassium channel KCNH2 (Homo sapiens) (Q12809 whole entry, looked up): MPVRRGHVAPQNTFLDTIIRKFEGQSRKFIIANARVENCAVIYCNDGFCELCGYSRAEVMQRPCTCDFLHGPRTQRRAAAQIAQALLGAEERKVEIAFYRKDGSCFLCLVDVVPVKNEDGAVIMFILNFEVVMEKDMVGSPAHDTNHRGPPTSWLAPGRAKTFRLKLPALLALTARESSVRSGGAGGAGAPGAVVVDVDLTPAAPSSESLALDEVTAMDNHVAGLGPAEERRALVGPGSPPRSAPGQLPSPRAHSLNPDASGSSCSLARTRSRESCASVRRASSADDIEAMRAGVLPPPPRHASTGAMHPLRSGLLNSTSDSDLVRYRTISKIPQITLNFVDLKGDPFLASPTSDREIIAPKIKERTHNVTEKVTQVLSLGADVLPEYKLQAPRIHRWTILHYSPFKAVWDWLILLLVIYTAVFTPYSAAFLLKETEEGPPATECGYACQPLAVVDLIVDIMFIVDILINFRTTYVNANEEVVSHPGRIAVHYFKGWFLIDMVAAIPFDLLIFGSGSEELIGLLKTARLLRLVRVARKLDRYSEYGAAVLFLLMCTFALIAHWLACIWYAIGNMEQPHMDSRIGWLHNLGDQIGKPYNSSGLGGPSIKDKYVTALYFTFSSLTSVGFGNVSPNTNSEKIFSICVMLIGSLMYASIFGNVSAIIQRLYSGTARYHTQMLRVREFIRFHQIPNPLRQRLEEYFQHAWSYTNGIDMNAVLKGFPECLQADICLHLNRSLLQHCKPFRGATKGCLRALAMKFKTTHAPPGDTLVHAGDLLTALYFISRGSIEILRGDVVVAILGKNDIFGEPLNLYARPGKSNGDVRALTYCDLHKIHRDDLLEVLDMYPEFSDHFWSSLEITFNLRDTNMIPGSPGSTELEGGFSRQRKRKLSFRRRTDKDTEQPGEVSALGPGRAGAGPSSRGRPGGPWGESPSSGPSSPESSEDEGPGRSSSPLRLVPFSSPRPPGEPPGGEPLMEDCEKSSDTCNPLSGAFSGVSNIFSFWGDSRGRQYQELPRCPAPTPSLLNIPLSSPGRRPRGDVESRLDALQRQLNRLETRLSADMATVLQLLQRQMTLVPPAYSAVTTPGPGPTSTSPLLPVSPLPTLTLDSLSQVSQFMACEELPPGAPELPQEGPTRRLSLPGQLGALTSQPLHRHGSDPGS
Sequence of Estrogen receptor (Homo sapiens) (P03372 whole entry, looked up): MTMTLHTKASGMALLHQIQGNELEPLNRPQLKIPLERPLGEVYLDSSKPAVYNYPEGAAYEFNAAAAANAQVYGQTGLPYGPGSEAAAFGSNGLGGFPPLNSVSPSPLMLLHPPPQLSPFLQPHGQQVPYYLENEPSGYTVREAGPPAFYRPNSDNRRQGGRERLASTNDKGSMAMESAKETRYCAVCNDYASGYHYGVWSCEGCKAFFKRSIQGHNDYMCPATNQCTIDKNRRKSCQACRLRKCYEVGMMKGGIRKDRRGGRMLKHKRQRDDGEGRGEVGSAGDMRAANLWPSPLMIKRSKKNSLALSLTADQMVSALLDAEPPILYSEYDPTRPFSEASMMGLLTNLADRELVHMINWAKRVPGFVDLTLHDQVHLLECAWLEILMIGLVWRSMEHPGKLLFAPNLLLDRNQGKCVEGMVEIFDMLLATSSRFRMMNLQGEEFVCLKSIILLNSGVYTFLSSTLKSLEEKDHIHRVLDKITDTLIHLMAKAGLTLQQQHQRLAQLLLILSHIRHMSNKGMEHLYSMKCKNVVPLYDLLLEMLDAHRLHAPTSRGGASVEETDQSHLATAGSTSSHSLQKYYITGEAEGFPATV
Sequence of Vitamin D3 receptor (Homo sapiens) (P11473 whole entry, looked up): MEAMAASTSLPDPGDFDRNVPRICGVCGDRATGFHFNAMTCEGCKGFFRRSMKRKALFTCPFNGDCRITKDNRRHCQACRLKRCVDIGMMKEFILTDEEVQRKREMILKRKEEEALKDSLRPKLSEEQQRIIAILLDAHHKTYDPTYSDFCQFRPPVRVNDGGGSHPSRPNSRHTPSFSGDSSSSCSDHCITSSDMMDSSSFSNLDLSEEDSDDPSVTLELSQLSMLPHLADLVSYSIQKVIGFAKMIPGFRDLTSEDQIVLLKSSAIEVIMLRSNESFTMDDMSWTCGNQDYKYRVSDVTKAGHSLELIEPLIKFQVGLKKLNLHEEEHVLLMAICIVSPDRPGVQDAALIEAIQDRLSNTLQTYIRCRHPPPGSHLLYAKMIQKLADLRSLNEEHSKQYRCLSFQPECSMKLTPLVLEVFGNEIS
Sequence of Peroxisome proliferator-activated receptor gamma (Homo sapiens) (P37231 whole entry, looked up): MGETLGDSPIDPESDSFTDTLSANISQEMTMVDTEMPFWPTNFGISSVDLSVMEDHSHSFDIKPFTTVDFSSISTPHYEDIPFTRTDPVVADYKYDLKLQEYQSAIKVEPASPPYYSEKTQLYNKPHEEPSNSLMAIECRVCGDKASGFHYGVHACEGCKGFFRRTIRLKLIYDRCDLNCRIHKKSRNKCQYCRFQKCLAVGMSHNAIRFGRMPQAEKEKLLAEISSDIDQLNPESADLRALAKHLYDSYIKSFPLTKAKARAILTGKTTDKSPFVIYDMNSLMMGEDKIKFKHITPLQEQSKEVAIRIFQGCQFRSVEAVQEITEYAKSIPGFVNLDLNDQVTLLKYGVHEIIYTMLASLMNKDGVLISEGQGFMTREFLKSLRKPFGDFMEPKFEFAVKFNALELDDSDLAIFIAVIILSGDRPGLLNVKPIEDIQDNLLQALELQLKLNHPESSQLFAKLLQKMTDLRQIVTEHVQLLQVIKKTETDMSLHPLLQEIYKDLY

Structure (SMILES)	Potency [1]	outcome [2]	Potency [3]	Potency [4]	Potency [5]	activation [6]	outcome [7]	Potency [8]	outcome [9]	Potency [10]	activation [11]	Potency [12]	Potency [13]	Potency [14]	max response [15]	outcome [16]	Potency [17]	activation [18]	activation [19]	outcome [20]
OCCBr	inactive	inactive	inactive	inactive	inactive	-2.73% (inactive)	inactive	inactive	inactive	inactive	0.0665% (inactive)	inactive	inactive	inactive						
CCCCC#N	inactive		inactive	inactive	inactive							inactive	inactive	inactive	-3.23%	inactive	inactive	-7.46% (inactive)	1.07% (inactive)	
CC(C)[C@]12CC(=O)[C@H](C)[C@H]1C2	inactive		inactive					inactive			-0.354% (inactive) and -5.97% (inactive)	inactive	inactive	inactive	17.2% and -10.4%	inactive	inactive		-0.165% (inactive) and 1.56% (inactive)	inactive
CCOP(=O)(OCC)OCC	inactive	inactive	inactive			4.27% (inactive) and 16.4% (inactive)	inactive	inactive	inactive			inactive	inactive		8.93% and -1.46%	inactive	inactive	2.61% (inactive) and -1.3% (inactive)	-0.171% (inactive) and -0.669% (inactive)	inactive
COC(=O)Nc1cccc(OC(=O)Nc2cccc(C)c2)c1	inactive	inactive	25.1 µM (active)			-3.09% (inactive)	inactive				-1.26% (inactive)	42.2 µM (active)	inactive					-2.65% (inactive)		inactive
CCCCOCC1CO1 (stereo not drawn)	inactive	inactive	inactive	inactive		-2.49% (inactive)	inactive	inactive	inactive	inactive		inactive	inactive	inactive	13.9%	inactive	inactive	-1.31% (inactive)		
OCC(Cl)CCl (stereo not drawn)	inactive	inactive	inactive	inactive	inactive	11.4% (inactive)	inactive	inactive	inactive		0.192% (inactive)				-16%	inactive		-0.732% (inactive)	1.02% (inactive)	inactive
Oc1cc(Cl)ccc1Cl	inactive	inactive				0.0862% (inactive) and 2.52% (inactive)	inactive	inactive	inactive	inactive	-0.753% (inactive) and -0.792% (inactive)		inactive	inactive	32.2% and -9.59%	inactive	inactive	0.543% (inactive) and -4% (inactive)	-0.282% (inactive) and -1.1% (inactive)	inactive
ClC=CCl	inactive		inactive	inactive	inactive	-2.58% (inactive)			inactive	inactive	0.173% (inactive)	inactive	inactive	inactive	12.6%	inactive	inactive	-3.46% (inactive)	0.329% (inactive)	
ClCC(Br)CBr (stereo not drawn)	inactive	inactive	inactive	inactive	inactive	-3.35% (inactive)	inactive		inactive	inactive	-0.578% (inactive)	inactive	inactive	inactive				-3.3% (inactive)	-0.863% (inactive)	
CCC#N	inactive	inactive	inactive			-7.32% (inactive)	inactive		inactive	inactive	-1.07% (inactive)			inactive	-1.4%		inactive			inactive
NNC(N)=S	inactive		inactive	inactive	inactive	0.137% (inactive)		inactive	inactive	inactive	0.227% (inactive)	inactive	inactive	inactive						inactive
ClC(Cl)C(Cl)Cl	inactive	inactive	inactive	inactive	inactive	1.52% (inactive)	inactive		inactive		-0.991% (inactive)	inactive		inactive			inactive	-4.56% (inactive)	-2.65% (inactive)	
OC[P+](CO)(CO)CO	inactive	inactive	inactive	inactive	inactive	-0.662% (inactive) and -6.97% (inactive)	inactive	inactive				inactive		inactive	-16.4%		37.6 µM (active) and 30.6 µM (active)			inactive
C1CC2OC2CC1C1CO1 (stereo not drawn)	inactive	inactive	inactive		inactive			inactive	inactive	inactive	-0.692% (inactive) and -2.3% (inactive)	inactive	inactive		13.2%	inactive	inactive		1.2% (inactive) and -1.91% (inactive)	inactive
